Measured values taken from PubChem BioAssay (NCI).
The panel holds about 83,000 compounds, 20% with a hit somewhere; the sample as a whole holds those more often.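 Testing used 96-well plates and a 48-hour single-concentration exposure. Example: -40 means 40% of the starting cells died.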

Key:
Assay in all cases: NCI-60 one-dose screen, 48 h (100 = growth as untreated, 0 = no growth, -100 = all killed); active = growth percent below 10; inactive = the rest
RPMI-8226 leukemia = conditions: 10 µM
OVCAR-8 ovarian = conditions: 10 µM
OVCAR-4 ovarian = conditions: 10 µM
SK-OV-3 ovarian = conditions: 10 µM
IGROV1 ovarian = conditions: 10 µM
OVCAR-3 ovarian = conditions: 10 µM
T-47D breast = conditions: 10 µM
BT-549 breast = conditions: 10 µM
MDA-MB-435 melanoma = conditions: 10 µM
SW-620 colon = conditions: 10 µM
MCF7 breast = conditions: 10 µM unless noted
HCT-116 colon = conditions: 10 µM
HCC-2998 colon = conditions: 10 µM
KM12 colon = conditions: 10 µM
HS 578T breast = conditions: 10 µM
NCI/ADR-RES ovarian = conditions: 10 µM
OVCAR-5 ovarian = conditions: 10 µM

Measured: growth

Cc1cc(N)c(S(=O)(=O)O)c(N)c1
inactive: RPMI-8226 leukemia 95.6% | OVCAR-8 ovarian 109% | OVCAR-4 ovarian 103% | SK-OV-3 ovarian 100% | IGROV1 ovarian 130% | OVCAR-3 ovarian 112% | T-47D breast 89.7% | BT-549 breast 57.8% | MDA-MB-435 melanoma 101% | SW-620 colon 90.8% | MCF7 breast 105% | HCT-116 colon 91.9% | HCC-2998 colon 86.3% | KM12 colon 107%

O=C(Nc1ccccc1)OCCc1ccccc1
inactive: OVCAR-8 ovarian 103% | OVCAR-4 ovarian 91.4% | SK-OV-3 ovarian 110% | IGROV1 ovarian 103% | OVCAR-3 ovarian 118% | HS 578T breast 120% | NCI/ADR-RES ovarian 110% | T-47D breast 104% | BT-549 breast 98.1% | MDA-MB-435 melanoma 99% | SW-620 colon 106% | MCF7 breast 93.7% | HCT-116 colon 109% | HCC-2998 colon 99.7% | KM12 colon 111%

CCN(CC)CCNc1ccc(CO)c2sc3ccccc3c(=O)c12
inactive: RPMI-8226 leukemia 37% | OVCAR-8 ovarian 31% | OVCAR-5 ovarian 53.3% | SK-OV-3 ovarian 43.6% | IGROV1 ovarian 51.6% | OVCAR-3 ovarian 62.8% | HS 578T breast 64.8% | NCI/ADR-RES ovarian 40.7% | T-47D breast 48.3% | MDA-MB-435 melanoma 38.1% | SW-620 colon 29.5% | HCT-116 colon 23.7% | HCC-2998 colon 40.6% | KM12 colon 42.5%
